From PMC5700166 come the findings set out here.

Holding throughout (experiment): protein-binding microarray (PBM); PBM: ~300 nM protein, 6 mM HEPES pH 7.8, 80 mM KCl, 0.5 mM EDTA, 0.5 mM EGTA, 6% glycerol, 35 ng/ul poly-dIdC, 1% milk, 1 h, room temperature; Ap Aiptasia and Nv Nematostella (sea anemones) / Co Capsaspora / Aq Amphimedon (sponge) / Dm Drosophila / Hu human; RHD is the Rel homology domain; high values mean tight binding
Conditions in all cases: dsDNA, one strand shown

For test [1], the target named is T1, GST-Ap-NF-kB RHD (Exaiptasia pallida (Aiptasia), UniProt A0A913YAJ5 2-422).
T1 sequence: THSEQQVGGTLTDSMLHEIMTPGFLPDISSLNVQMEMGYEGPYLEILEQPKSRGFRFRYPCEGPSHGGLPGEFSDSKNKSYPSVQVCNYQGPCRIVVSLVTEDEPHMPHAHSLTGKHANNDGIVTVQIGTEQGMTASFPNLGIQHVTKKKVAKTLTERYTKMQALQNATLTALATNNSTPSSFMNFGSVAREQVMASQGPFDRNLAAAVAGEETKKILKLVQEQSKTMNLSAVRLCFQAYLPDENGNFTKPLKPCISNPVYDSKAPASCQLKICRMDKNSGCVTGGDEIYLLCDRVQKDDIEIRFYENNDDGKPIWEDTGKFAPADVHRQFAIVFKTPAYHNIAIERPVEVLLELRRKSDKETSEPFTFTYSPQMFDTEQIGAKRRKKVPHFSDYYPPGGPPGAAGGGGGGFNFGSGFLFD

Test [2] deals with T2, GST-Nv-NF-kB (Cys allele) (Nematostella vectensis, UniProt E5G601 2-411).
T2 sequence: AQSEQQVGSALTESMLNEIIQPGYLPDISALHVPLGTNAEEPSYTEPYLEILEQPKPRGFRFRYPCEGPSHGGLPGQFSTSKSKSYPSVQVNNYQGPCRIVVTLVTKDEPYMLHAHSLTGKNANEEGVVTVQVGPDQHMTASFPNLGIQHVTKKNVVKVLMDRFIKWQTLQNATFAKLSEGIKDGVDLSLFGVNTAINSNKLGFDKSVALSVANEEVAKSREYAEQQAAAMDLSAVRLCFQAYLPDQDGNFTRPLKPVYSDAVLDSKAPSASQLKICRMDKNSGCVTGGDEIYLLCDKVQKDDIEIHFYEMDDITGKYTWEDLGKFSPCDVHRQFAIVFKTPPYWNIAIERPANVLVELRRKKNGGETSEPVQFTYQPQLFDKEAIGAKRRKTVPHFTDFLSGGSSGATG

For test [3], the target named is T3, GST-Dm-Relish (Drosophila melanogaster, UniProt Q94527 99-473).
T3 sequence: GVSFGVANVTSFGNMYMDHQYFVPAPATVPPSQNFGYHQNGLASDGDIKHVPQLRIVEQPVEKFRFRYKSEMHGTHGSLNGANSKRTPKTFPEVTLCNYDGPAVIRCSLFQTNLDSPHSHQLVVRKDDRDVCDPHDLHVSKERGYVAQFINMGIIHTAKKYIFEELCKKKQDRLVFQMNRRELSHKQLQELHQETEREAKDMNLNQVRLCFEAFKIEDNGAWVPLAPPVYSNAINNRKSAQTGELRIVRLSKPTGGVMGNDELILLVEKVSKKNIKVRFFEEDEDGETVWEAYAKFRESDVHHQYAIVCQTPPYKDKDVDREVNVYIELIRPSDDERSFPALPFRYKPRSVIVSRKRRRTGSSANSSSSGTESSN

Test [4] deals with T4, GST-Aq-NF-kB (Amphimedon queenslandica, UniProt A9Y5G7 2-389).
T4 sequence: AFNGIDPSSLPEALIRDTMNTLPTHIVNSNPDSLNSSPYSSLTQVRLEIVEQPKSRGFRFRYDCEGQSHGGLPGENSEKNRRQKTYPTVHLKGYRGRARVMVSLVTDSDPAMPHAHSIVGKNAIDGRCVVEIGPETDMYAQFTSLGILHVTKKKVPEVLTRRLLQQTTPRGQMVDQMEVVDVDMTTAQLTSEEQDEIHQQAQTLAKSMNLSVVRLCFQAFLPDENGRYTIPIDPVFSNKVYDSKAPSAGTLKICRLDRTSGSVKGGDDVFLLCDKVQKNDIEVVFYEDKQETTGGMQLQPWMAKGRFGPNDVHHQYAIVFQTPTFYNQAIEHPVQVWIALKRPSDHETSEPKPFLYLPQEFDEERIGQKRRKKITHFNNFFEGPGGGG

As to “CCGATTAACATCAGGAGAATCCCTGATGTTAATCGGGTCTTGATTCGCTTGACGCTGCTG”, the binding signal in test [1] was found to be 2.6 z-score; in test [2] it was 3.24 z-score; in test [3] it was 4.39 z-score; in test [4], 5.52 z-score.
The matching figures for “CCGATTAACATCAGGAATGTCCCTGATGTTAATCGGGTCTTGATTCGCTTGACGCTGCTG”: 3.06 z-score, 5.35 z-score, 3.4 z-score and 6.41 z-score.
Taken in the same sequence, the figures for “CCGATTAACATCAGGAGGCCCCCTGATGTTAATCGGGTCTTGATTCGCTTGACGCTGCTG” were 4.97 z-score, 2.51 z-score, 2.71 z-score and 5.1 z-score.
Taken in the same sequence, the figures for “CCGATTAACATCAGGACAGTCCCTGATGTTAATCGGGTCTTGATTCGCTTGACGCTGCTG” were 4.92 z-score, 5.23 z-score, 3.04 z-score and 7.13 z-score.
Turning to “CCGATTAACATCAGGGACTTACCTGATGTTAATCGGGTCTTGATTCGCTTGACGCTGCTG”, the binding signal in test [1] amounted to 5.1 z-score; in test [2], 7 z-score; in test [3], 7.96 z-score; in test [4], 8.29 z-score.
Taken in the same sequence, the figures for “CCGATTAACATCACGGACTTCCCTGATGTTAATCGGGTCTTGATTCGCTTGACGCTGCTG” were 2.56 z-score, 2.62 z-score, 7.44 z-score and 5.45 z-score.
The matching figures for “CCGATTAACATCAGGAAAAGCCCTGATGTTAATCGGGTCTTGATTCGCTTGACGCTGCTG”: 2.12 z-score, 1.89 z-score, 4.12 z-score and 4.95 z-score.
Taken in the same sequence, the figures for “CCGATTAACATCAGGGAGAGCCCTGATGTTAATCGGGTCTTGATTCGCTTGACGCTGCTG” were 3.06 z-score, 3.59 z-score, 1.82 z-score and 6.26 z-score.
Turning to “CCGATTAACATCAGGTAATCCCATGATGTTAATCGGGTCTTGATTCGCTTGACGCTGCTG”, the binding signal in test [1] worked out at 2.95 z-score; in test [2] it was 1.6 z-score; in test [3], 6.13 z-score; in test [4] it was 3.49 z-score.
Taken in the same sequence, the figures for “CCGATTAACATCAGGATATACCCTGATGTTAATCGGGTCTTGATTCGCTTGACGCTGCTG” were 2.02 z-score, 2.26 z-score, 2.67 z-score and 4.83 z-score.
Take “CCGATTAACATCAAAATTTCACCTGATGTTAATCGGGTCTTGATTCGCTTGACGCTGCTG”: the binding signal in test [1] stood at 1.14 z-score; in test [2], 2.14 z-score; in test [3] it was 2.34 z-score; in test [4], 1.7 z-score.
Taken in the same sequence, the figures for “CCGATTAACATCAAAAAAGACCCTGATGTTAATCGGGTCTTGATTCGCTTGACGCTGCTG” were 2.93 z-score, 5.44 z-score, 6.91 z-score and 6.04 z-score.
Taken in the same sequence, the figures for “CCGATTAACATCAGAAAAAACCCTGATGTTAATCGGGTCTTGATTCGCTTGACGCTGCTG” were 3.95 z-score, 4.93 z-score, 6.15 z-score and 6.47 z-score.
Taken in the same sequence, the figures for “CCGATTAACATCAGGGGCTGTACTGATGTTAATCGGGTCTTGATTCGCTTGACGCTGCTG” were 2.83 z-score, 3.09 z-score, 3.56 z-score and 4.35 z-score.
For the sequence “CCGATTAACATCAAAAAAAGTCCTGATGTTAATCGGGTCTTGATTCGCTTGACGCTGCTG”, the binding signal worked out at 1.18 z-score in test [1], 1.72 z-score in test [2], 5.69 z-score in test [3] and 4.05 z-score in test [4].
The matching figures for “CCGATTAACATCACGGTATTTCCTGATGTTAATCGGGTCTTGATTCGCTTGACGCTGCTG”: 1.56 z-score, 1.37 z-score, 3.77 z-score and 4.59 z-score.
